Here are results for 15 sequences from paper PMC10812921, “Transcriptional Coactivator BOB1 (OBF1, OCA-B) Modulates the Specificity of DNA Recognition by the POU-Domain Factors OCT1 and OCT2 in a Monomeric Configuration”.

The target in one test is POU1 (OCT1 POU domain) (human, UniProt P14859 260-458). The test can be described thus: EMSA-SELEX-seq; no BOB1; 20 mM Tris-HCl pH 7.6, 140 mM NaCl, 10% glycerol, 0.5 mM EDTA, 0.05% Triton X-100, 0.1 mg/mL BSA, 0.1 mg/mL poly(dI-dC), 5 mM DTT, room temperature, 20 min; high values mean tight binding. As to conditions: protein: recombinant; dsDNA, one strand shown. A digest of the protocol:
(§1)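 After expression in E. coli BL21, tagged POU-domain proteins were purified under denaturing conditions and then renatured. Each binding reaction held 30 ng protein and 300 ng of a PCR-amplified double-stranded random 35-nt library in 20 μL Tris–HCl pH 7.6 binding buffer, with or without 28 ng coactivator protein, for 20 min at RT. Bands holding complexes were cut from native 6% PAGE, eluted and PCR-amplified across four rounds, and the output was Illumina-sequenced. The value given for binding preference is the share, in percent, of sequenced 8-mers fitting a motif pattern.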
For orientation: A gel shift assay detects complexes by their altered migration in electrophoresis.

Another test has as its target T1, POU2 (OCT2 POU domain) (human, UniProt P09086 175-386).
T1 sequence: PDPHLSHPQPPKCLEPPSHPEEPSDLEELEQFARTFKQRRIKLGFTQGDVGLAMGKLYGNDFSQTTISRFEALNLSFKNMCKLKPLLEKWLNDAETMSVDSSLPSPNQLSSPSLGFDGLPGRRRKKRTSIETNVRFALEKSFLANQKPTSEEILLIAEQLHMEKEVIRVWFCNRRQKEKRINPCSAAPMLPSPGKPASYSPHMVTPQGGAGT
The test is described as above. As to conditions: protein: recombinant; dsDNA, one strand shown. A digest of the protocol: as §1

Test [1] has as its target POU1 (OCT1 POU domain);BOB1 (OBF1, OCA-B) (human;human, UniProt P14859;Q16633 260-458;1-256, |). Nature of the test: EMSA-SELEX-seq; with BOB1 (ternary complex band); 20 mM Tris-HCl pH 7.6, 140 mM NaCl, 10% glycerol, 0.5 mM EDTA, 0.05% Triton X-100, 0.1 mg/mL BSA, 0.1 mg/mL poly(dI-dC), 5 mM DTT, room temperature, 20 min; high values mean tight binding. As to conditions: protein: recombinant;recombinant; copies: 1;1; dsDNA, one strand shown. In short, it runs like this: as §1

Test [2] addresses T2, POU2 (OCT2 POU domain);BOB1 (OBF1, OCA-B) (human;human, UniProt P09086;Q16633 175-386;1-256, |).
T2 sequence 1: T1 sequence
T2 sequence 2: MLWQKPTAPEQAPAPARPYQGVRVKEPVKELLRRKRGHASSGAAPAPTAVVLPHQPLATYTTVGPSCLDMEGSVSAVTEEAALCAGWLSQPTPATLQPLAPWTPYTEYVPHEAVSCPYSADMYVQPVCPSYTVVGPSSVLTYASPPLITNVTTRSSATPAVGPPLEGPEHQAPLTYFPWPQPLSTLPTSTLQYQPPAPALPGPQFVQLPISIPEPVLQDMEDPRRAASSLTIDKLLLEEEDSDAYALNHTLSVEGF
The description is as above. Conditions: protein: recombinant;recombinant; copies: 1;1; dsDNA, one strand shown. A digest of the protocol: as §1

Sequence of POU1 (OCT1 POU domain) (P14859 260-458): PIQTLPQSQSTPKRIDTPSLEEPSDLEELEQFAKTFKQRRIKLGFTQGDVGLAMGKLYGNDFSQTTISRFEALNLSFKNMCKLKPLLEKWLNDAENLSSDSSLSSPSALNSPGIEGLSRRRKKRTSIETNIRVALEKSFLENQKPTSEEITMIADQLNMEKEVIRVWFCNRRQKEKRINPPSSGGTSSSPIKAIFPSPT

Turning to AAGTAAAT, the binding signal in the test with POU1 (OCT1 POU domain) is 0.19 % of ANNNNAAN 8-mers; in the test with POU2 (OCT2 POU domain), 0.146 % of ANNNNAAN 8-mers; in test [1], 0.227 % of ANNNNAAN 8-mers; in test [2], 0.147 % of ANNNNAAN 8-mers.

Take ATGGTAAG: the binding signal in the test with POU1 (OCT1 POU domain) was 0.0984 % of ANNNNAAN 8-mers; with POU2 (OCT2 POU domain), 0.127 % of ANNNNAAN 8-mers; in test [1], 0.071 % of ANNNNAAN 8-mers; in test [2], 0.09 % of ANNNNAAN 8-mers.

With AGGTCAAT, the binding signal is 0.0557 % of ANNNNAAN 8-mers with POU1 (OCT1 POU domain), 0.0662 % of ANNNNAAN 8-mers with POU2 (OCT2 POU domain), 0.0437 % of ANNNNAAN 8-mers in test [1] and 0.0636 % of ANNNNAAN 8-mers in test [2].

For the sequence AACCCAAC, the binding signal was 0.0103 % of ANNNNAAN 8-mers with POU1 (OCT1 POU domain), 0.0132 % of ANNNNAAN 8-mers with POU2 (OCT2 POU domain), 0.0113 % of ANNNNAAN 8-mers in test [1] and 0.0182 % of ANNNNAAN 8-mers in test [2].

ACTATAAA: the binding signal is 0.0439 % of ANNNNAAN 8-mers with POU1 (OCT1 POU domain), 0.0403 % of ANNNNAAN 8-mers in the test with POU2 (OCT2 POU domain), 0.041 % of ANNNNAAN 8-mers in test [1] and 0.0421 % of ANNNNAAN 8-mers in test [2].

For AGATGAAA, the binding signal was 0.0629 % of ANNNNAAN 8-mers in the test with POU1 (OCT1 POU domain), 0.0558 % of ANNNNAAN 8-mers with POU2 (OCT2 POU domain), 0.0718 % of ANNNNAAN 8-mers in test [1] and 0.0611 % of ANNNNAAN 8-mers in test [2].

For ACTAAAAG, the binding signal in the test with POU1 (OCT1 POU domain) was 0.0282 % of ANNNNAAN 8-mers; in the test with POU2 (OCT2 POU domain), 0.0368 % of ANNNNAAN 8-mers; in test [1], 0.0332 % of ANNNNAAN 8-mers; in test [2], 0.0297 % of ANNNNAAN 8-mers.

In the case of ATTACAAT, the binding signal in the test with POU1 (OCT1 POU domain) is 0.195 % of ANNNNAAN 8-mers; with POU2 (OCT2 POU domain), 0.26 % of ANNNNAAN 8-mers; in test [1] it was 0.0847 % of ANNNNAAN 8-mers; in test [2] it was 0.0966 % of ANNNNAAN 8-mers.

With AGACAAAT, the binding signal with POU1 (OCT1 POU domain) is 0.114 % of ANNNNAAN 8-mers; in the test with POU2 (OCT2 POU domain) it was 0.0748 % of ANNNNAAN 8-mers; in test [1] it was 0.187 % of ANNNNAAN 8-mers; in test [2] it was 0.105 % of ANNNNAAN 8-mers.

Regarding AGTGCAAT, the binding signal with POU1 (OCT1 POU domain) is 0.0347 % of ANNNNAAN 8-mers; in the test with POU2 (OCT2 POU domain), 0.0455 % of ANNNNAAN 8-mers; in test [1], 0.0367 % of ANNNNAAN 8-mers; in test [2], 0.0396 % of ANNNNAAN 8-mers.

ATCACAAG: the binding signal in the test with POU1 (OCT1 POU domain) was 0.0225 % of ANNNNAAN 8-mers; in the test with POU2 (OCT2 POU domain), 0.0334 % of ANNNNAAN 8-mers; in test [1], 0.0328 % of ANNNNAAN 8-mers; in test [2] it was 0.0446 % of ANNNNAAN 8-mers.

Turning to ATAAGAAT, the binding signal with POU1 (OCT1 POU domain) was 0.114 % of ANNNNAAN 8-mers; with POU2 (OCT2 POU domain), 0.143 % of ANNNNAAN 8-mers; in test [1], 0.0886 % of ANNNNAAN 8-mers; in test [2] it was 0.0892 % of ANNNNAAN 8-mers.

In the case of ATGGAAAT, the binding signal in the test with POU1 (OCT1 POU domain) was 0.943 % of ANNNNAAN 8-mers; in the test with POU2 (OCT2 POU domain), 0.723 % of ANNNNAAN 8-mers; in test [1], 0.958 % of ANNNNAAN 8-mers; in test [2] it was 0.982 % of ANNNNAAN 8-mers.

Regarding AGAGCAAG, the binding signal was 0.0156 % of ANNNNAAN 8-mers with POU1 (OCT1 POU domain), 0.0213 % of ANNNNAAN 8-mers in the test with POU2 (OCT2 POU domain), 0.0191 % of ANNNNAAN 8-mers in test [1] and 0.0132 % of ANNNNAAN 8-mers in test [2].

For the sequence AGGCTAAT, the binding signal with POU1 (OCT1 POU domain) was 0.133 % of ANNNNAAN 8-mers; with POU2 (OCT2 POU domain), 0.197 % of ANNNNAAN 8-mers; in test [1], 0.0675 % of ANNNNAAN 8-mers; in test [2], 0.0908 % of ANNNNAAN 8-mers.
